Compounds without any hit were thinned out: in the full panel of roughly 83,000, 20% have a hit.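 The endpoint reported here, percent growth, reads 100 for growth as untreated, 0 for no net growth and -100 for all cells dead.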 Values without a mark were called inactive. The source made the active and inactive calls. Rule for the calls: active = growth percent below 10; inactive = the rest.
How the values were obtained:
Assay in all cases: NCI-60 one-dose screen, 48 h (100 = growth as untreated, 0 = no growth, -100 = all killed)
Settings in all cases: 10 µM
NCI-H23 lung = test system: NCI-H23 lung
NCI-H226 lung = test system: NCI-H226 lung
NCI-H322M lung = test system: NCI-H322M lung
HOP-62 NSCLC = test system: HOP-62 NSCLC
NCI-H460 lung = test system: NCI-H460 lung
HOP-92 NSCLC = test system: HOP-92 NSCLC
NCI-H522 lung = test system: NCI-H522 lung
A549/ATCC NSCLC = test system: A549/ATCC NSCLC
786-0 renal = test system: 786-0 renal
COLO 205 colon = test system: COLO 205 colon
DU-145 prostate = test system: DU-145 prostate
K-562 leukemia = test system: K-562 leukemia
MALME-3M melanoma = test system: MALME-3M melanoma
MDA-MB-231 breast = test system: MDA-MB-231 breast
RXF 393 renal = test system: RXF 393 renal
SF-268 CNS = test system: SF-268 CNS
SF-295 CNS = test system: SF-295 CNS
SF-539 CNS = test system: SF-539 CNS
UACC-257 melanoma = test system: UACC-257 melanoma
M14 melanoma = test system: M14 melanoma

Compound | growth (NCI-H23 lung) | growth (NCI-H226 lung) | growth (NCI-H322M lung) | growth (HOP-62 NSCLC) | growth (NCI-H460 lung) | growth (HOP-92 NSCLC) | growth (NCI-H522 lung) | growth (A549/ATCC NSCLC) | growth (786-0 renal) | growth (COLO 205 colon) | growth (DU-145 prostate) | growth (K-562 leukemia) | growth (MALME-3M melanoma) | growth (MDA-MB-231 breast) | growth (RXF 393 renal) | growth (SF-268 CNS) | growth (SF-295 CNS) | growth (SF-539 CNS) | growth (UACC-257 melanoma) | growth (M14 melanoma)
O=C1/C(=C/c2ccc(O)cc2)Cc2ccc(Cl)cc21 | 69.5% | 68.1% | 84.9% | 95.3% | 84.4% | 77.3% | -38.8% (active) | 85.9% | 92.2% | 120% | 111% | 81.8% | 106% | 61.5% | 59.7% | 95.9% | 92.3% | 82.6% | 86% | 82.5%
Cn1cnc([N+](=O)[O-])c1/C=C1\Oc2ccc(Cl)cc2C1=O | 93.9% | 94.8% | 91% | 93.5% | 99.4% | 94% | 52.8% | 98.4% | 91.9% | 100% | 94.2% | 52.4% | 87.6% | 86.7% | 99.1% | 86.5% | 105% | 99.2% | 84.9% | 87.5%
Nc1ccn([C@@H]2O[C@H](COP(=O)(O)O[C@@H]3C[C@H](n4cc(F)c(=O)[nH]c4=O)O[C@@H]3COP(=O)(O)O[C@@H]3C[C@H](n4cc(F)c(=O)[nH]c4=O)O[C@@H]3COP(=O)(O)O[C@@H]3C[C@H](n4cc(F)c(=O)[nH]c4=O)O[C@@H]3COP(=O)(O)O[C@@H]3C[C@H](n4cc(F)c(=O)[nH]c4=O)O[C@@H]3COP(=O)(O)O[C@@H]3C[C@H](n4cc(F)c(=O)[nH]c4=O)O[C@@H]3COP(=O)(O)O[C@@H]3C[C@H](n4cc(F)c(=O)[nH]c4=O)O[C@@H]3COP(=O)(O)O[C@@H]3C[C@H](n4cc(F)c(=O)[nH]c4=O)O[C@@H]3COP(=O)(O)O[C@@H]3C[C@H](n4cc(F)c(=O)[nH]c4=O)O[C@@H]3COP(=O)(O)O[C@@H]3C[C@H](n4cc(F)c(=O)[nH]c4=O)O[C@@H]3COP(=O)(O)O[C@@H]3C[C@H](n4cc(F)c(=O)[nH]c4=O)O[C@@H]3COP(=O)(O)OCCOCCOCCOCCOCCOCCO)[C@H](O)C2O)c(=O)n1 (stereo not given in full) | 33.2% | 72.7% | 83.5% | 30% | 6.31% (active) | 71% | 45% | 11.7% | 28.2% | 36.9% | 41.6% | 53.8% | 64% | 91.4% | 63.9% | 36.8% | 1.32% (active) | 10.2% | 44.7% | 9.25% (active)
O/N=C1\CCC2CCCCC2C1 (stereo not given) | 103% | 103% | 106% | 108% | 103% | 82.9% | 93.4% | 96.6% | 105% | 114% | 113% | 106% | 98.2% | 114% | 104% | 103% | 93.6% | 88.8% | 107% | 102%
CCN(Cc1ccccc1)C1CCN(Cc2cc(Br)ccc2O)CC1 | 41.3% | 63.4% | 88.8% | 58.1% | 49.6% | 5.9% (active) | 61% | 58.9% | 62.7% | -20.6% (active) | 67.4% | 11.6% | 42.7% | 26.3% | 48.7% | 65.9% | 63.8% | 74.8% | 46.1% | 46.6%
O=C(O)c1ccc(CNc2ccc(C(=O)CCl)cc2)cc1 | 116% | 97.2% | 102% | 98.5% | 103% | 77.4% | -41.9% (active) | 94.9% | 109% | 97.3% | 101% | 92.1% | 111% | 104% | 78.4% | 109% | 86.1% | 102% | 75% | 105%
COc1c(-c2c3sc(=O)[nH]c3nc3c2c(=O)[nH]n3C(C)C)cc2c(c1OC)OCO2 | 100% | 85.8% | 92.2% | 94.5% | 107% | 72.2% | 86% | 95.8% | 86.5% | 117% | 108% | 86% | 80.3% | 108% | 110% | 102% | 88.3% | 94.8% | 99.7% | 93.8%
COc1ccc(-c2cc(/C=C3\C(=O)Nc4cc(Cl)ccc43)[nH]n2)cc1OC | 92.9% | 80.8% | 89.8% | 75% | 62.9% | 81.7% | 46% | 75.7% | 105% | 79.4% | 96.4% | 33.1% | 37.7% | 78.2% | 73.1% | 74.4% | 47.6% | 69.1% | 114% | 68%
N#C/C(=C/c1cc([N+](=O)[O-])ccc1Cl)C(N)=O | 98.4% | 94.4% | 97.2% | 94.8% | 110% | 87.8% | 87.7% | 106% | 104% | 117% | 92.7% | 38.8% | 99% | 111% | 99.2% | 96.4% | 98.1% | 101% | 97.8% | 88.8%
Clc1cc(Cl)c(OCCCCCCN2CCNCC2)c(Cl)c1 | 53.9% | 94% | 78.3% | 77.6% | -39.8% (active) | -0.831% (active) | 55.1% | 53.8% | 23.1% | -71.3% (active) | 67.1% | -43.6% (active) | 50.1% | -8.55% (active) | 24.1% | 55.3% | -37.8% (active) | 49% | -1.75% (active) | -43.9% (active)
CCOCC[P+](c1ccccc1)(c1ccccc1)c1ccccc1 | 36% | 80% | 82% | 50.3% | 58.7% | -6.22% (active) | 26.2% | 45.3% | 72.5% | 44.5% | 59.8% | 20% | 61.1% | 63.5% | 79.2% | 61.9% | 39% | 56.2% | 14% | 60.8%
O=C(O)CN1C(=O)C=CC1=O | 106% | 108% | 90.9% | 107% | 107% | 111% | 103% | 108% | 103% | 94.8% | 104% | 96.4% | 97.7% | 107% | 98.9% | 94.4% | 103% | 96.2% | 115% | 106%
FC(F)(F)c1ccc(-c2nc(-c3nc4cc(Cl)c(Cl)cc4[nH]3)c3ccccn23)cc1 | 75.1% | 55.2% | 61.2% | 64% | 60.4% | 37.9% | 74.8% | 62% | 56.3% | 87.1% | 58.6% | 79.8% | 22.3% | 29.6% | 31.7% | 44.9% | 71.2% | 32.6% | 93.4% | 79.6%
COc1ccc(-c2nsc3c2NC(=O)CC3c2cccc(Cl)c2)cc1 (stereo not given) | 46.9% | 75% | 36% | 27.8% | 13.3% | -2.09% (active) | -6.59% (active) | 30.2% | 46.4% | -40.6% (active) | 23.7% | 10.4% | 26.2% | 51.6% | -1.29% (active) | 57.2% | 5.03% (active) | -14.1% (active) | 45% | 19.2%
FC(F)(F)c1ccc(-c2cnc(Br)nc2NC2CCCCCC2)cc1 | 33.1% | 53.1% | 78.2% | 53.5% | 28.6% | -21.4% (active) | 7.77% (active) | 28.8% | 54.6% | 25.1% | 74.9% | 10.6% | -42.4% (active) | 62.4% | 52.7% | 43.6% | -33.2% (active) | 82.4% | -1.23% (active) | 23.1%
